PABP FP inh: blocks human PABP binding to poly(A) RNA; P11940; fluorescence polarization; calls only at 35 µM; 290,000 tested, 1% active;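 note: calls also rest on retests at 20 µM and on dose response follow-up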
eIF4H FP inh: inhibitors of RNA binding by human eIF4H; AID 2012; eIF4H fluorescence polarization binding assay; inhibition, % at 35 µM; 290,000 tested, 0.94% active;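 note: calls also rest on retests at 20 µM and on dose response follow-up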
MLLE-PAM2 inh: blocks PAM2 peptide binding to the PABP1 MLLE domain; GST-MLLE / FITC-PAM2 fluorescence polarization; inhibition, % at 20 µM; 360,000 tested, 0.36% active; in the data active = inhibition above about 35%, passing the limit was not always enough;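 note: plate controls were DMSO wells with GST-MLLE for no effect and wells lacking GST-MLLE protein for full effect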
PERK inhibitor: inhibitors of human PERK kinase. Q9NZJ5. CHO PERK-DD fusion, SEAP luminescence translation reporter. AID 1416. inhibition, % at 5.6 µM. 220,000 tested, 0.17% active;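 active = inhibition above the mean inhibition of all tested compounds plus 3 SD, set separately per screening campaign, cut at about 2.9% in these data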;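 note: PERK kinase domain activated by AP20187 dimerizer at 100 nM; 0% = DMSO with dimerizer and 100% = rapamycin at 8.4 µM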
eIF4E 4G PPI: inhibitors of eIF4E and eIF4G interaction in translation initiation. TR-FRET eIF4E-eIF4GI(517-606) binding, 2 h. P63073+Q04637. 220,000 tested, 0.37% active. inhibition, % at 21.7 µM;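 active = inhibition above about 30%, limit read from the data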;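 note: 0% = full FRET control wells and 100% = background wells lacking eIF4GI fragment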
* hit, by the source's call; i = inactive; ? = inconclusive; · = no result shown; + = active, no number; [ ] = another dose, or the depositor's remark. An excerpt weighted towards active compounds, which were near 1.6% of everything screened. Unless noted, the rule behind the calls is not given here.

SMILES	PABP FP inh	eIF4H FP inh	MLLE-PAM2 inh	PERK inhibitor	eIF4E 4G PPI
CC(=O)C1=C(Nc2ccccc2)CC(C)(O)C(C(C)=O)C1c1ccccc1 (centres undefined)	i	-1.4	-6.0	1.8	1.7
CCOC(=O)Cn1nc(NC(=O)COc2ccc(F)cc2)cc1C	i	-2.4	-2.1	·	·
CNC(=S)N/N=C/c1ccc(-c2ccc(Cl)c([N+](=O)[O-])c2)o1	i	-4.0	22.1	-0.4	1.1
O=C(Nc1ccc2c(c1)nc1n2CCSC1)c1ccco1	i	71.8*	12.1	0.3	-17.4
CNC(=S)NCCc1ccc(OC)cc1	+	1.7	-69.8	1.5	0.2
O=C(NC(=S)Nc1ccc(NC(=O)c2cccs2)cc1)c1cc2ccccc2o1	+	96.4*	18.1	0.7	-5.9
O=C(CSc1nc2scc(-c3ccco3)c2c(=O)n1-c1ccccc1)N1CCOCC1	i	50.3	2.3	-0.1	-2.4
Cc1ccc(Nc2nc(Oc3ccc(=O)[nH]n3)nc(N(C)C)n2)cc1	i	-4.2	4.1	0.2	73.8*
CN1CCN(CC(=O)Nc2sc3c(c2C(=O)Nc2ccccc2)CCCC3)CC1	+	3.8	-105.7	·	·
COc1ccc(CCNC(=O)c2ccc3c(=O)n4c(nc3c2)CCC4)cc1OC	·	·	-0.7	·	·
Cc1cc(C(=O)Nc2ccc3[nH]ccc3c2)no1	i	-1.7	13.6	1.4	-1.8
O=c1oc2cc(O)c(Cl)cc2c2ccccc12	i	-2.4	4.0	0.8	5.5
CCCCC(=Nc1ccc(N)cc1)C1=C(O)C(C(=O)OC)C(C)(C)CC1=O (centres undefined)	+	42.4*	7.8	0.7	1.3
Cc1cc(C)n(-c2ccc(C(=O)N3CCN(S(=O)(=O)c4ccc(Br)cc4Cl)CC3)cc2)n1	·	·	5.1	·	·
O=C(CSc1nc(-c2cccs2)cc(C(F)(F)F)n1)Nc1cc(OCC(F)(F)C(F)F)cc([N+](=O)[O-])c1	i	3.5	3.1	0.1	1.6
Cc1c(C(=O)OCC[N+]2(C)CCCCC2)oc2ccccc12	+	3.5	-103.3	1.7	5.5
Cc1cc(=O)[nH]c(SCC(=O)Nc2ccc3c(c2)OCCO3)n1	i	-0.6	-3.1	3.3*	2.5
Cc1ccc(OCC(=O)N2CCC(Cc3ccccc3)CC2)c([N+](=O)[O-])n1	·	·	-29.6	·	·
CCOC(=O)c1cc2c(ccn2C)n1CC(=O)N(Cc1ccccc1)c1ccc(F)cc1	i	-5.4	1.5	0.2	-5.1
CC1S/C(=N/N=C/c2ccco2)NC1=O (centres undefined)	i	2.4	1.6	0.8	-0.4
CC(=O)N=C1SC2CS(=O)(=O)CC2N1c1ccc(-c2nc3ccc(C)cc3s2)cc1 (centres undefined)	i	4.5	·	0.6	0.4
COc1ccccc1C(=O)Nc1ccc(OCC(=O)N2CCCCC2C)cc1 (centres undefined)	·	·	-6.3	·	·
CCOC(=O)N1CCC(Nc2nc3ccccc3n3nnnc23)CC1	+	?	7.7	-0.4	5.0
CC1=C(C#N)C(=O)NC(=O)/C1=C\c1ccc(-c2cc(C)c(C)cc2[N+](=O)[O-])o1	?	?	20.2	0.6	48.1*
CC1(C)C2CCC(C2)C1C/C=N/NC(N)=S (centres undefined)	i	-1.7	-8.1	0.1	-6.0
SMILES	PABP FP inh	eIF4H FP inh	MLLE-PAM2 inh	PERK inhibitor	eIF4E 4G PPI
Oc1ccc(CN2CCCc3ccccc32)c2cccnc12	i	16.9	41.6*	0.8	-1.6
CC(C)C(=O)Nc1ccc(NC(=S)NC(=O)c2ccc([N+](=O)[O-])cc2)cc1	i	-8.9	41.8*	0.7	1.6
CCOC(=O)c1sc(N(Cc2ccccc2)C(=O)CCl)nc1C	i	-1.3	23.1	·	·
CC(C(=O)NC1C(=O)N2C(C(=O)O)=C(CSc3nnnn3C)CSC12)n1cc(Cl)cn1 (centres undefined)	i	6.6	42.8*	1.2	5.5
C=C(C)C(=O)Nc1cccc(C2=NOC3(C2)C[C@@H](C(N)=O)N(C(=O)C(=C)C)C3)c1 (some centres undefined)	+	93.0*	6.7	·	2.0
N#Cc1c(NC(=O)CSc2nnc(-c3ccco3)n2-c2ccccc2)sc2c1CCC2	i	49.4	-12.8	-1.4	7.6
Cc1ccccc1N=C1NC(=O)/C(=C/c2cccn2-c2cccc(C(=O)O)c2)S1	i	97.5*	·	-0.8	13.8
O=c1cc(-c2ccccc2)nc(SCc2ccc(F)cc2)[nH]1	i	+	-4.6	0.5	-2.1
COc1ccc(NC(=O)c2c3c(nc4ccccc24)CCC3)cc1S(=O)(=O)N1CCOCC1	+	98.7	-15.4	-0.4	18.9
Oc1ccc(/C=N/n2cc(-c3ccccc3)[nH]c2=S)cc1	i	-0.2	43.5*	1.0	-2.5
COc1ccc(CCNC(=O)c2sc(=S)n(C)c2N)cc1	i	-5.3	42.8*	-0.4	-2.8
CC(C)[C@@H](NC(=O)C1CCC(CNC(=O)[C@H](Cc2ccccc2)NC(=O)OC(C)(C)C)CC1)C(=O)O (some centres undefined)	i	90.0	10.6	·	·
N#CC1=C(N)C(C#N)(C#N)C(c2ccncc2)C2CN(C(=O)OCc3ccccc3)CC=C12 (centres undefined)	+	74.8*	12.6	-0.7	-1.4
COC(=O)c1cc(CNC(=O)c2ccc(N3CCCC3)c([N+](=O)[O-])c2)ccc1OC	+	22.4	3.6	·	·
CCc1c(C(C)S(=O)(=O)c2ccccc2)[nH]c(=O)n1CC (centres undefined)	i	2.5	39.7*	-0.3	-2.3
C=C(C)C(=O)Nc1cccc(C2=NOC3(C2)C[C@@H](C(N)=O)N(C(=O)c2ccc(Cl)cc2)C3)c1 (some centres undefined)	·	·	·	·	10.5
CN(CC(=O)NCc1ccccc1F)S(=O)(=O)c1ccc(Cl)cc1	i	1.8	8.5	·	·
COc1ccc(CC(=O)O/N=C(\N)c2ccc(OC)cc2)cc1	i	-3.3	-3.8	1.7	-6.3
COc1ccccc1NC(=O)c1ccc(NC(=O)c2nc3nccc(C)n3n2)cc1	·	·	9.1	·	·
O=C(CN1CCN(c2ccccc2)CC1)NC(=O)NCc1ccco1	i	-8.0	13.1	1.3	8.1
O=C(O)c1cnn2c(C(F)(F)F)cc(-c3ccco3)nc12	+	78.0*	6.0	-0.3	5.9
Cc1n[nH]c(=O)n1-c1cccc(C(F)(F)F)c1	i	-3.7	22.6	-0.3	-0.9
N#C/C(=C/c1cccn1-c1cccc(C(=O)O)c1)c1ccc(Cl)cc1	+	79.9	10.2	1.2	15.1
CC(C)(C)NC(=O)C(c1ccco1)N(Cc1ccc2c(c1)OCO2)C(=O)c1snc(C(N)=O)c1N (centres undefined)	i	3.3	8.9	·	·
O=C(/C=C/c1ccco1)Nc1ccccc1N1CCCC1	i	62.4	16.6	0.9	8.2
SMILES	PABP FP inh	eIF4H FP inh	MLLE-PAM2 inh	PERK inhibitor	eIF4E 4G PPI
Cn1nc(C(=O)O)c(=O)n(C)c1=O	·	·	40.3*	·	·
CC(C)CNc1nc(=S)nc(N(C)C)[nH]1	i	-12.4	43.1*	1.5	4.6
Cc1ccccc1NC(=O)CCS(=O)(=O)c1ccc(Br)s1	i	57.6*	4.0	·	·
CCC(=O)c1ccc(NC(C)=O)cc1O	+	76.9*	2.8	1.7	0.5
Cc1cc(N2O[C@]34C=C[C@]25C[C@@H](O)CC[C@]5(C)C3CC[C@]2(C)[C@@H]([C@H](C)/C=C/[C@H](C)C(C)C)CC[C@H]24)no1 (some centres undefined)	·	·	-7.9	·	·
COc1cccc(-c2noc(-c3ccoc3C)n2)c1	i	2.4	-16.4	3.1*	0.3
O=C1c2ccccc2C(=O)c2c1cccc2N(CCO)CCO	?	?	41.1*	·	·
Cc1nnc(SCCOc2ccccc2)s1	i	-0.9	-12.0	0.7	-5.0
